# Experimental data as given in PubChem BioAssay (NCATS).
# Results filed as inconclusive are left out. A call without a number means that no potency is given here. Activity calls are given as the source filed them. Unless noted, the call rests on the fitted dose curve.
# Molecular target: Single-stranded DNA cytosine deaminase (Homo sapiens) (UniProt Q9GZX7)
# Test: Validation qHTS assay for inhibitors of Activation Induced Cytidine Deaminase (AID): AID signal (AID 1347429; active means well fitted inhibition curve with a large enough effect)
# Details: Recombinant AID, FRET ssDNA deamination with UDG, fluorescence; series mostly up to 115 µM
# Procedure, shortened: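 Compounds (final up to 114 uM) preincubated with AID plus UDG; 250 nM DJC20/DJC23 substrate mix (4x stock) added, 4 hr at room temperature, then NaOH, 30 min. Read 1 fluorescence at 540 nm excitation, 590 nm emission.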
# Single-stranded DNA cytosine deaminase (Homo sapiens), sequence (Q9GZX7 whole entry, looked up): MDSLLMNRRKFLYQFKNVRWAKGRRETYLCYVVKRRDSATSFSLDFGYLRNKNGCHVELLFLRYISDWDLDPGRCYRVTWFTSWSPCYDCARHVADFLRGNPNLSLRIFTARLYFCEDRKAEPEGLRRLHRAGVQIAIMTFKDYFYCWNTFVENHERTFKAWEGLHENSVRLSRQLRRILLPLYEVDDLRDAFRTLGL
row,SMILES,Potency
1,CCn1cnc2c(Nc3cccc(Cl)c3)nc(N[C@@H]3CCCC[C@@H]3N)nc21,inactive
2,NCCCP(=O)(O)O,inactive
3,NC(CCCCCP(=O)(O)O)C(=O)O (stereo not drawn),inactive
4,CC(N)[C@H](O)c1ccc(O)c(O)c1 (stereo partly drawn),inactive

# Test system: not listed separately
# Test: Primary qHTS for inhibitors of SARS-S pseudo-typed particle cell entry (AID 1479145); further: nearly all actives have a fitted effect of over 45% in size
# Details: SARS-S pseudotyped particle cell entry, luciferase reporter; series mostly up to 57.1 µM
row,SMILES,outcome
1,CCNC1(c2cccs2)CCCCC1=O (stereo not drawn),inactive
2,CN1[C@H]2CC[C@@H]1[C@@H](C(=O)O)[C@@H](OC(=O)c1ccccc1)C2,inactive
3,O=C(C[C@@H]1NCCC[C@H]1O)Cn1cnc2cc(Br)c(Cl)cc2c1=O,inactive
4,COc1cc2c(cc1OC)[C@@]13CCN4CC5=CCO[C@H]6CC(=O)N2[C@H]1[C@H]6[C@H]5C[C@H]43,inactive
5,c1ccc2sc(SNC3CCCCC3)nc2c1,inactive
6,CC(=O)O[C@H]1CC[C@H]2[C@@H]3CCC4=CC(=O)CCC4=C3C=C[C@]12C,inactive
7,O=C/C=C/c1ccccc1,inactive
8,O=C(OCCN1CCCCC1)C(O)(c1ccccc1)c1ccccc1,inactive
9,Cn1sc(Cl)cc1=O,inactive
10,O=[N+]([O-])c1ccccc1,inactive
11,O=c1[nH]cc(N(CCCl)CCCl)c(=O)[nH]1,inactive [at 114 µM]
12,CCCCCCCCCC(=O)O[C@H]1CC[C@H]2[C@@H]3CCC4=CC(=O)CC[C@]4(C)[C@H]3CC[C@]12C,inactive
13,CC1CCC(C(C)C)C(OC(=O)c2ccccc2N)C1 (stereo not drawn),inactive
14,C[C@@H](CO)NC(=O)[C@@H]1C=C2c3cccc4[nH]cc(c34)C[C@H]2N(C)C1,inactive
15,O=C(O)C(Cl)(Cl)Cl,inactive
16,CC[N+](C)(CC)CCOC(=O)C(O)(c1ccccc1)c1ccccc1,inactive
17,O=[N+]([O-])c1cc(I)c(O)c(I)c1,inactive

# Test system: not listed separately
# Test: Primary qHTS for Huh7 cytotoxicity: counterscreen for inhibitors of MERS-S pseudotyped particle cell entry (AID 1479147)
# Details: cell viability read-out; series mostly up to 57.1 µM
row,SMILES,outcome
1,CCNC1(c2cccs2)CCCCC1=O (stereo not drawn),inactive
2,CN1[C@H]2CC[C@@H]1[C@@H](C(=O)O)[C@@H](OC(=O)c1ccccc1)C2,inactive [at 114 µM]
3,O=C(C[C@@H]1NCCC[C@H]1O)Cn1cnc2cc(Br)c(Cl)cc2c1=O,inactive
4,COc1cc2c(cc1OC)[C@@]13CCN4CC5=CCO[C@H]6CC(=O)N2[C@H]1[C@H]6[C@H]5C[C@H]43,inactive
5,c1ccc2sc(SNC3CCCCC3)nc2c1,inactive
6,CC(=O)O[C@H]1CC[C@H]2[C@@H]3CCC4=CC(=O)CCC4=C3C=C[C@]12C,inactive
7,O=C/C=C/c1ccccc1,inactive
8,O=C(OCCN1CCCCC1)C(O)(c1ccccc1)c1ccccc1,inactive
9,Cn1sc(Cl)cc1=O,inactive
10,O=[N+]([O-])c1ccccc1,inactive
11,O=c1[nH]cc(N(CCCl)CCCl)c(=O)[nH]1,inactive [at 114 µM]
12,CCCCCCCCCC(=O)O[C@H]1CC[C@H]2[C@@H]3CCC4=CC(=O)CC[C@]4(C)[C@H]3CC[C@]12C,inactive
13,CC1CCC(C(C)C)C(OC(=O)c2ccccc2N)C1 (stereo not drawn),inactive
14,C[C@@H](CO)NC(=O)[C@@H]1C=C2c3cccc4[nH]cc(c34)C[C@H]2N(C)C1,inactive
15,O=C(O)C(Cl)(Cl)Cl,inactive
16,CC[N+](C)(CC)CCOC(=O)C(O)(c1ccccc1)c1ccccc1,inactive
17,O=[N+]([O-])c1cc(I)c(O)c(I)c1,inactive
